Measurements from PubChem BioAssay (NCATS).
Results filed as inconclusive are left out. Active and inactive are the calls of the source. The call rests on the fitted dose curve; in most records, active means well fitted cell-killing curve with a large enough effect; inconclusive means small, poorly fitted or top-dose-only effect; inactive means flat fitted curve, though single readings scatter.

Assays:
[1] = Cell Viability - LYMP2-007 (AID 979);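 further: cells exposed to compound for 24 h before reading; nearly all actives have a fitted effect of over 60% in size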
Procedure, shortened: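 Human lymphoblastoid LYMP2-007 cells (2500/well) preincubated 5 h at 37 C, then treated 24 h at 37 C in complete medium. Viability by CellTiter-Glo ATP luminescence after 30 min at room temperature; AC50 from Hill fits.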

[2] = Cell Viability - LYMP2-008 (AID 980); further: nearly all actives have a fitted effect of over 60% in size
From the text: (§1) NIH Chemical Genomics Center [NCGC]
(§2) NIH Molecular Libraries Screening Centers Network [MLSCN]
(§3) National Institutes of Environmental Health Sciences [NIEHS]
(§4) National Toxicology Program [NTP]
(§5) We have developed a 1536-well cell-based assay for quantitative high throughput screening (qHTS) against a number of cell lines to determine in vitro cytotoxicity of small molecules. This particular assay uses a human lymphoblastoid cell line (LYMP2-008) purchased from Coriell Institute for Medical Research.
(§6) NCGC Assay Protocol Summary:
(§7) The CellTiter-Glo luminescent cell viability assay (Promega) is a homogeneous method to measure the number of viable cells in culture. The end point readout of this assay is based on quantitation of intracellular ATP, an indicator of metabolic activity, using the luciferase reaction. […]
(§8) Using the CellTiter-Glo luminescent cell viability assay, the amount of cellular ATP was measured in the lymphoblastoid cell line with complete culture medium following compound treatment for 24 hours. […] Library compounds were measured for their ability to cause acute toxicity in the cell line, as reflected by a decrease in intracellular ATP levels, in a concentration-dependent manner. […] AC50 values were determined from concentration-response data modeled with the standard Hill equation. […]
(§9) 8. Detection; Luminescence; Viewlux plate reader […]

[3] = Cell Viability - LYMP2-010 (AID 981); further: nearly all actives have a fitted effect of over 55% in size
Procedure, shortened: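 Human lymphoblastoid LYMP2-010 cells (2500/well) treated 24 h at 37 C in complete medium; viability read as intracellular ATP by CellTiter-Glo luminescence. AC50 from Hill fits of concentration-response data; tetraoctylammonium bromide positive control.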

[4] = Cell Viability - LYMP2-012 (AID 982);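 further: cellular ATP by luciferase luminescence where a drop means cytotoxicity; cells exposed to compound for one day before reading; nearly all actives have a fitted effect of over 55% in size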
[5] = Cell Viability - LYMP2-014 (AID 983); further: series mostly up to about 92 µM; nearly all actives have a fitted effect of over 50% in size
Procedure, shortened: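 LYMP2-014 human lymphoblastoid cells, 2500/well, treated 24 h at 37 C in complete medium; viability by CellTiter-Glo ATP luminescence after 30 min at room temperature. AC50 from Hill fits of qHTS concentration-response; tetraoctylammonium bromide positive control.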

[6] = Cell Viability - LYMP2-016 (AID 984); further: nearly all actives have a fitted effect of over 55% in size
Procedure, shortened: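 Concentration-dependent ATP depletion measured in LYMP2-016 lymphoblastoid cells, 24 h, 37 C; luciferase-based luminescent detection; Hill-equation AC50.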

[7] = Cell Viability - LYMP2-018 (AID 985);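 further: compound exposure lasted 24 hr at 37 °C; nearly all actives have a fitted effect of over 50% in size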
Procedure, shortened: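 Human lymphoblastoid LYMP2-018 cells, 2500/well, settled 5 hr at 37 C then exposed to compound 24 hr at 37 C; intracellular ATP measured by CellTiter-Glo luminescence. AC50 from Hill-equation concentration-response fits.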

[8] = Cell Viability - LYMP2-020 (AID 986); further: series mostly up to about 92 µM; nearly all actives have a fitted effect of over 55% in size
Procedure, shortened: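 Human lymphoblastoid LYMP2-020 cells (2500/well) preincubated 5 h at 37 C, then treated 24 h at 37 C. Viability measured as intracellular ATP by CellTiter-Glo luminescence after 30 min at room temperature; AC50 from Hill fits.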

[9] = Cell Viability - LYMP2-022 (AID 987); further: nearly all actives have a fitted effect of over 55% in size
Procedure, shortened: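 LYMP2-022 lymphoblastoid cells (2500/well, complete medium) were treated with compounds for 24 hours at 37 C; intracellular ATP was then read by CellTiter-Glo luminescence after 30 min at room temperature. AC50 values were derived from Hill-equation fits.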

[10] = Cell Viability - LYMP2-024 (AID 988); further: nearly all actives have a fitted effect of over 60% in size
From the text: as §1, §2, §3, §4
as §5, with “(LYMP2-024)” for “(LYMP2-008)”
as §6, §7, §8, §9

Measured: outcome

Cc1cc(O)c2c(c1)C(=O)c1cccc(O)c1C2=O
inactive: all assays above
